# According to PubChem BioAssay AID1458 (National Center for Advancing Translational Sciences (NCATS), 2008):
# The whole screen tested about 210,000 compounds, of which about 5,900 (2.8%) were called active. Inconclusive results (about 5%) are left out. Calls follow the shape of the dose curve; as a rule, active = well fitted activation curve with a large enough effect; inconclusive = small, poorly fitted or top-dose-only effect; inactive = no such curve, though single readings can be large or run the other way. The entries come from a sample that favours actives as a whole. A call without a number means that no potency is given here.
# Assay: qHTS Assay for Enhancers of SMN2 Splice Variant Expression; also: nearly all actives have a fitted effect of over 55% in size
# Conditions: HEK293 SMN2-luciferase splicing reporter, luminescence, 30-36 h; series mostly up to 46.1 µM
# How it was run: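 HEK293 cells carry an SMN2 minigene-luciferase reporter in which exon 7 inclusion puts luciferase in frame. Cells were seeded at 2000 cells/well, attached for 10-12 hours, then exposed to compounds for 30-36 hours at 37C before ONE-Glo luminescence.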
# Potency is read from the fitted curve at half-maximal effect.
row,Compound,Potency
1,CC(=O)Cc1nsc(NC(=O)c2csc3c2CCCC3)n1,inactive
2,Cc1csc(NC(=S)Nc2cccc(Cl)c2)n1,14.1 µM (active)
3,CNC(=O)CSc1nnnn1-c1ccc(C)cc1C,inactive
4,Cc1ccc(C(=O)Nc2ccc(C)c(S(=O)(=O)N(C)C)c2)s1,12.6 µM (active)
5,O=P(O)(O)C(O)c1ccc2ccccc2c1 (configuration not stated),inactive
6,COc1ccc(C(=O)NC(=S)Nc2ccc(Cl)cn2)cc1OC,inactive
7,CCOc1ccc(-c2n[nH]c3c2C(c2ccccc2OC)N(c2ccc(Br)cc2)C3=O)cc1 (configuration not stated),inactive
8,Cc1cccc(NC(=O)c2cc3c(C)nn(-c4ccccc4)c3s2)c1,inactive
9,O=C(CCn1c(SCC(=O)c2ccccc2)nc2ccccc2c1=O)NCc1ccc(F)cc1,inactive
10,COc1ccc(CNC(=O)c2ccc(NC(=O)N3CC4CCCN4c4ccccc43)cc2)cc1 (configuration not stated),inactive
11,O=C(CSc1nnc2ccccn12)c1ccccc1,12.6 µM (active)
12,C/C=C/c1ccc(OCCOc2ccc(C=O)cc2OC)c(OC)c1,inactive
13,CCOc1ccc(C(=O)c2cn(Cc3ccccc3OC)c3ccc(F)cc3c2=O)cc1,inactive
14,COc1ccccc1CNC(=O)CCCn1c(=O)c2ccccc2n(CC(=O)Nc2ccc(C)cc2Cl)c1=O,inactive
15,Cc1ccc(-c2ccc(CCC(=O)O)n2-c2ccc(C(N)=O)cc2)cc1,inactive
16,O=C(c1ccc(C(F)(F)F)cc1)N1CCC(c2nc(-c3ccc(S(=O)(=O)N4CCCC4)cc3)no2)CC1,inactive
17,COc1ccc(N2CCN(C(=O)C3CCCN(C(=O)c4cc5sccc5n4C)C3)CC2)cc1 (configuration not stated),inactive
18,CCc1ccccc1N1CC(c2nc3ccccc3n2CCCCOc2ccccc2)CC1=O (configuration not stated),inactive
19,COc1cc(OC)cc(C(=O)OCC(=O)Nc2ccc(F)cc2F)c1,inactive
20,Cc1cc(C)c2oc(C(=O)Nc3ccc(S(=O)(=O)N(C)c4ccccc4)cc3)cc(=O)c2c1,inactive
21,COc1ccc(N(C)C(=O)C2CCN(S(=O)(=O)c3cc(Br)cc4c3N(C(C)=O)CC4)CC2)cc1,inactive
22,Cc1ccc(S(=O)(=O)c2nnn3c2nc(N2CCN(c4ccccc4F)CC2)c2cc(Cl)ccc23)cc1C,inactive
23,S=C(NCc1ccco1)Nc1ccc2c(c1)OCCO2,15.8 µM (active)

row,Compound,Potency
1,Cc1ccnc(Nc2nc3ccccc3s2)n1,3.55 µM (active)
2,O=C(CCn1c(=O)c2sccc2n(Cc2ccc(F)cc2)c1=O)NCc1ccc2c(c1)OCO2,inactive
3,COc1ccc(C(=O)Nc2onc3c2CCCC3)cc1,0.794 µM (active)
4,COc1ccc(Nc2ncc3c(n2)CCN(C(=O)OC(C)(C)C)C3)cc1,inactive
5,Cc1ccc(C(=O)Nc2ccc(C(=O)O)cc2)cc1S(=O)(=O)Nc1ccccc1,inactive
6,COCc1cc(C)nc(SCC(=O)Nc2cccc(C)c2)c1C#N,inactive
7,Cc1cccc(-n2c(C)cc(/C=N\NC(=O)c3cccs3)c2C)c1,2 µM (active)
8,COC(=O)c1ccc(OC)c(Cn2c(=O)n(Cc3ccccc3)c(=O)c3c2c2cc(OC)ccc2n3C)c1,inactive
9,CCCN1CCN(CCCNC(=O)CN2C(=O)COc3ccccc32)CC1,inactive
10,COc1ccc(CCNc2nc(-c3cccc(NC(C)=O)c3)cs2)cc1OC,inactive
11,COC(=O)c1cn(-c2ccccc2)nc1-c1cccnc1,inactive
12,O=[N+]([O-])c1ccccc1N/N=C1\CCc2ccccc21,11.2 µM (active)
13,CCc1ccc(NC(=O)Cn2c(=O)n(CCC(=O)NCc3ccc4c(c3)OCO4)c(=O)c3ccccc32)cc1,inactive
14,COc1ccc(-c2csc(-c3cccs3)n2)cc1OC,14.1 µM (active)
15,CCOc1cccc(/C=C/c2ccc3ccccc3n2)c1OC(C)=O,1.58 µM (active)
16,COc1ccccc1Nc1c2c(nc3ccc(NC(=O)/C=C/c4cc(OC)c(OC)c(OC)c4)cc13)CCCC2,inactive
17,COc1cccc(OC)c1C(=O)Nc1ccc(N2CCCCC2)cc1,inactive
18,COc1ccccc1C(=O)n1nc(-c2ccccc2)nc1N,inactive
19,Cc1nc2ccc(S(=O)(=O)NC(C(=O)NCc3ccccc3Cl)C(C)C)cc2s1 (configuration not stated),inactive
20,O=c1c2ccccc2nc(N/N=C/c2ccccc2)n1O,inactive
21,COc1ccc(CCNc2nc3c(-c4cccc(F)c4)nnn3c3ccccc23)cc1OC,inactive
22,O=C(CCCCn1c(=O)c2ccccc2n(CC(=O)Nc2cccc(C(F)(F)F)c2)c1=O)NCc1ccc2c(c1)OCO2,inactive
23,CC(C)CNC(=O)c1cc(-c2ccc(Br)cc2)on1,12.6 µM (active)

row,Compound,Potency
1,CC(C)CC(=O)NC(=S)NCc1ccccc1,inactive
2,COc1ccc(CCNC(=O)c2cc(-c3ccc4c(c3)OCO4)on2)cc1OC,inactive
3,CC1CCC2(CC1)N=C(c1ccccc1)C(=O)N2CC(=O)Nc1ccc(F)c(Cl)c1 (configuration not stated),inactive
4,O=C(Oc1cccc(NC2=NS(=O)(=O)c3ccccc32)c1)c1ccncc1,inactive
5,Cc1sc2ncn(CC(=O)N3CCN(c4ccc(F)cc4)CC3)c(=O)c2c1S(=O)(=O)N1CCN(c2ncccn2)CC1,inactive
6,CCOC(=O)c1c(NC(=O)/C(C#N)=C/c2ccccc2)sc2c1CCC2,inactive
7,CC(=O)Nc1cc2ccc(OC(C)=O)cc2oc1=O,inactive
8,O=C(Cc1cccc2ccccc12)NCCC1=CCCCC1,inactive
9,Cc1cccc(C(C)C)c1NC(=O)C(NS(=O)(=O)c1cccc2nsnc12)c1ccccc1 (configuration not stated),inactive
10,O=C(Cn1c(=O)n(-c2ccc(F)cc2)c(=O)c2sc3ccccc3c21)NC1CCCC1,inactive
11,COC(=O)c1sc(NC(=O)c2csc3c2CCCC3)nc1C,2.51 µM (active)
12,Cc1cc(N/C=C\C(=O)c2ccc(Cl)c(Cl)c2)no1,inactive
13,CCCCOc1ccc(CN2C(=O)C(=O)c3cc(Br)cc(C)c32)cc1OC,inactive
14,CCOC(=O)c1cc2c(=O)n3ccccc3nc2n(CC2CCCO2)c1=NC(=O)c1ccccc1F (configuration not stated),inactive
15,O=C(NCCCO)c1nn(-c2ccc(Cl)cc2)nc1CO,inactive
16,O=C(/C=C/c1cnc2ccccc2n1)NC1CCCCCC1,11.2 µM (active)
17,Cc1nn(C(=O)c2ccoc2C)c(N)c1-c1ccccc1,12.6 µM (active)
18,CC(=O)Nc1ccc(NC(=O)C(C)OC(=O)c2ccccc2C(=O)c2ccc(Cl)c([N+](=O)[O-])c2)cc1 (configuration not stated),25.1 µM (active)
19,O=C(NCCC1=CCCCC1)c1ccc(Cl)c([N+](=O)[O-])c1,inactive
20,CN(c1ccccc1)S(=O)(=O)c1ccc(Cl)c(C(=O)NCCc2c[nH]c3ccccc23)c1,inactive
21,CCOC(=O)c1ccc(N2C(=O)c3n[nH]c(-c4ccco4)c3C2c2ccc(O)cc2)cc1 (configuration not stated),inactive
